Drawing on PubChem BioAssay (Tox21), this text covers Potency and activity change, negative = cytotoxicity for 40 molecules.

Records with an inconclusive call do not appear. Where a call stands in place of a potency, no number is given. The source made the active and inactive calls. Calls come from the whole dose curve; as a rule, active = well fitted cell-killing curve with a large enough effect in the repeat runs; inconclusive = weak or mixed curves, or effect the other way; inactive = no such curve, though single readings can be large or run the other way.

The nature of this experiment: qHTS assay to identify small molecule agonists of the estrogen receptor alpha (ER-alpha) signaling pathway in the presence of an antagonist - cell viability counter screen (AID 1259386). Note: nearly all actives have a fitted effect of over 30% in size. The conditions noted are these: VM7Luc4E2 viability, CellTiter-Fluor fluorescence, 22 h; series mostly up to 92.4 µM. The text has this: National Center for Advancing Translational Sciences [NCATS]
NIH Chemical Genomics Center [NCGC]
U.S. Environmental Protection Agency [EPA]
National Institutes of Environmental Health Sciences [NIEHS]
National Toxicology Program [NTP]
U.S. Food and Drug Administration [FDA]
Estrogen receptor (ER), a member of nuclear hormone receptor plays an important role in development, metabolic homeostasis and reproduction. Two subtypes of ER, ER-alpha and ER-beta, have similar expression patterns with some uniqueness in both types. Endocrine disrupting chemicals (EDCs) and their interactions with steroid hormone receptors like ER causes disruption of normal endocrine function. Therefore, it is important to understand the effect of environmental chemicals in ER signaling pathway. For identifying ER agonists, VM7Luc4E2 cell line has been used in the current assay.
VM7Luc4E2 cell line (provided by Denison MS, University of California) endogenously expresses full-length ER-alpha and is stably transfected with a plasmid containing four estrogen responsive elements (ERE) upstream of a luciferase reporter gene. This current screening for measuring luciferase reporter gene activity using VM7Luc4E2 cells against Tox21 10K library collection is a confirmation study on agonist mode screening in presence of ER-antagonist (ICI-182,780) at 10.0nM final concentration. The cytotoxicity of the compounds was tested in parallel by measuring the cell viability using CellTiter-Fluor assay system (Promega, Madison, WI) in the same wells.
Tox21 Assay Protocol Summary:
VM7Luc4E2 cells were cultured in phenol red free assay medium containing 10% charcoal stripped FBS for 5 days prior to the assay. The cells were dispensed at 4,000 cells in 4uL of assay medium per well into white wall/solid-bottom 1536-well plates (Corning Life Sciences, Corning, NY) using a Multidrop Combi (Thermo Fisher Scientific Inc., Waltham, MA) dispenser. After the assay plates were incubated at 37C and 5% CO2 for 24hr, 1uL of 10.0nM (final concentration) ICI-182,780 or assay buffer was added using two separate tips of Flying Reagent Dispenser (FRD, Aurora Discovery, San Diego, CA). Then 23nL of compounds dissolved in DMSO at 15 concentrations and positive controls or DMSO only was transferred to the assay plates by a Pintool station (Wako, San Diego, CA). The assay plates were incubated at 37C and 5% CO2 for 22hr. After 21hr incubation at 37C, 1uL/well CellTiter-Fluor reagent (Promega Corporation, Madison, WI) was added to each well using FRD and after 1hr incubation at 37C and 5% CO2, the fluorescence signal was measured on ViewLux plate reader (PerkinElmer, Shelton, CT).
For orientation: In qHTS, concentration-response curves come from the screen itself.
On to `Cc1[nH]cnc1-c1ccc(Cl)cc1`, for which the Potency entry is “inactive”. In the case of `N#Cc1ccc(C(=O)O)cc1`, the Potency result was “inactive”. In the case of `CCCCNC1CC(C)(C)NC(C)(C)C1`, the Potency entry is “inactive”. For `COc1cc(N)ccc1C`, the Potency entry was “inactive”. Still for that read-out and setting: the value for `CN(C)C(=O)CNC(=O)Cc1ccccc1` was “inactive”; that for `OCCC(F)(F)C(F)(F)C(F)(F)C(F)(F)C(F)(F)C(F)(F)C(F)(F)C(F)(F)F` was “inactive”. On to `CC(C)NCC(O)COc1cccc2[nH]ccc12` (stereo not given), for which the Potency result was “inactive”. On to `O=C(O)Cc1ccc(Cl)cc1Cl`, for which the Potency result was “inactive”. With `O=C1c2ccccc2C(=O)C1c1ccccc1`, the Potency result was “inactive”. In the case of `CCCCCCCCSCC`, the Potency entry is “inactive”. As to `CN(C)c1ccc(C=O)cc1`, the Potency result was “inactive”. On the same count and under the same terms, the entry for `O=C(O)c1cc(Br)c(O)c(Br)c1` is “inactive”; for `CCCCOCCOC(=O)COc1nc(Cl)c(Cl)cc1Cl` it is “inactive”. With `O=S(=O)(O)c1ccc2cc(O)c(S(=O)(=O)O)cc2c1`, the Potency result is “inactive”. In the case of `O=S(=O)(O)CCN1CCN(CCO)CC1`, the Potency entry was “inactive”.

Regarding `CC(C)CCCC(C)(C)O`, the Potency result is “inactive”. On the same count and under the same terms, the value for `O=C(/N=N/C(=O)OCc1ccccc1)OCc1ccccc1` was “inactive”; that for `CC(C)c1ccc2cc(C(C)C)ccc2c1` was “inactive”; that for `CCC(C)NC(N)=O` (stereo not given) was “inactive”. Take `CC/C=C\CC1=C(C)CCC1=O`: the Potency result was “inactive”. Same read-out and setting: the value for `c1ccc2nccnc2c1` was “inactive”; that for `O=C(Nc1ccc(Cl)c(Cl)c1)C1CC1` was “inactive”; that for `CC(=O)NCc1c(I)c(NC(C)=O)c(I)c(C(=O)O)c1I` was “inactive”. Same read-out and setting: the value for `CCOC(=O)c1ccc(OC(=O)CCCCCN=C(N)N)cc1` was “inactive”. Regarding `O=C(O)C(=O)Cc1ccccc1`, the Potency result was “inactive”. As for `CCCCCCOc1ccccc1C(N)=O`, the Potency entry was “inactive”. Consider `CC(C)(C)c1cc(CCC(=O)NN)cc(C(C)(C)C)c1O`, for which the Potency result was “inactive”.

As to `CCCCCOC(=O)CCC`, the Potency entry is “inactive”. As to `C=C(C)C(=O)OCCN(CC)CC`, the Potency result is “inactive”. Consider `Cc1ccccc1N=O`, for which the Potency entry was “inactive”. On to `CC(C)(C)NC(N)=O`, for which the Potency entry is “inactive”. For the molecule `On1nnc2ccccc21`, the Potency entry is “inactive”.

In the case of `CC(=O)NCCCCCC(=O)O`, the Potency result was “inactive”. On the same count and under the same terms, the value for `Cc1ccc(S(=O)(=O)O)c(C)c1` was “inactive”; that for `C[C@H](N)[C@H](O)c1cccc(O)c1` was “inactive”. Consider `Oc1cn2c(n1)Nc1ccc(Cl)c(Cl)c1C2`, for which the activity change, negative = cytotoxicity was 5.64% [at 19 µM] (inactive). Regarding `CCNC(=O)C1CC(C)CCC1C(C)C` (stereo not given), the Potency entry is “inactive”. As for `Cc1ccc(C=O)cc1C`, the Potency entry is “inactive”. Consider `C[Si](C)=O`, for which the activity change, negative = cytotoxicity was 2.9% [at 8.39 µM] (inactive).

Regarding `CC(C)CC(C)CC(C)CC(C)COC(=O)c1ccccc1C(=O)OCC(C)CC(C)CC(C)CC(C)C` (stereo not given), the Potency entry was “inactive”.
